# Screens as filed in PubChem.
# This is a sample that favours compounds with a hit; in the whole collection about 2.6% have one here.
# ABHD5-PLIN5 inh = inhibitors of human ABHD5-perilipin-5 interaction | inhibition, % at 4 µM | AID 602281 | Split G. princeps luciferase complementation, luminescence, 4 h | 360,000 tested, 0.78% active;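 active = inhibition above the mean inhibition across every tested compound plus 3 SD, cut at about 22% in these data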
# Target sequence (Q00G26 whole entry, looked up): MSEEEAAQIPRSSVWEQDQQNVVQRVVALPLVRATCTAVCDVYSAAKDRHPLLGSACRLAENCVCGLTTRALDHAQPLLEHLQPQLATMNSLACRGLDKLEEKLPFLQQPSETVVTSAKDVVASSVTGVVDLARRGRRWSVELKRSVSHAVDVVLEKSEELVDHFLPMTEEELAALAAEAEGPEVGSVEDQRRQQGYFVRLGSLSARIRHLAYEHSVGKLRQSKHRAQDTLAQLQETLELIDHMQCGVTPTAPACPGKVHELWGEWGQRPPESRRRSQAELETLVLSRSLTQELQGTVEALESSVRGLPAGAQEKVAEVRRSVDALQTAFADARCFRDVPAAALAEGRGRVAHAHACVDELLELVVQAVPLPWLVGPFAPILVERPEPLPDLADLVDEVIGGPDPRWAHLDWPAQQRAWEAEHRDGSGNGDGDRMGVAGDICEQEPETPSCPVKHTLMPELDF
# Target sequence (Q8WTS1 whole entry, looked up): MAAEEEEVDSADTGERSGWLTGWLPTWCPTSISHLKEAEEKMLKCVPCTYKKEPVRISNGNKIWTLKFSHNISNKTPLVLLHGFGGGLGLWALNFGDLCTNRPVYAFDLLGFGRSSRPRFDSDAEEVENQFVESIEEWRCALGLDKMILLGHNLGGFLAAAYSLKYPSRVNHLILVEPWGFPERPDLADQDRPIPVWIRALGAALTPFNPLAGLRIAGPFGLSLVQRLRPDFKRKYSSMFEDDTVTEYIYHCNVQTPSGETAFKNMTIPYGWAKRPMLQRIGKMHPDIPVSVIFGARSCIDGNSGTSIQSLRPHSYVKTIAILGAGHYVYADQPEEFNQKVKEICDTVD
# Rce1 inhib = yeast Ras-converting enzyme inhibition; 290,000 tested, 0.27% active; calls only; yeast membranes, quenched prenylated peptide cleavage fluorescence; Q03530; AID 2563;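 active = fall in fluorescence gain of 50% or more versus controls, with final raw signal at or below 3038400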
# Platelet DG rel = platelet dense granule release activity. human platelet-rich plasma, SFLLRN dense granule ATP release, luminescence. 300,000 tested, 0.22% active. inhibition, %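 (compounds screened at 7.5 µM in platelet-rich plasma)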;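 active = mean replicate score, as percent of positive control, at or above 50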
# Granule exo inh = lytic granule exocytosis inhibition; TALL-104 LAMP-1 surface exposure, flow cytometry; cells stimulated with thapsigargin and PMA; inhibition, % at 10 µM; 360,000 tested, 0.66% active; AID 651702;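 active = inhibition above about 55%, limit read from the data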
# PfM18AAP inh = PfM18AAP enzyme inhibition | AID 1822 | recombinant PfM18AAP, H-Glu-NHMec fluorogenic cleavage | inhibition, % at 7.35 µM | 290,000 tested, 1.2% active;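 active = inhibition above the campaign mean inhibition over all tested compounds plus 3 SD, cut at about 28% in these data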
# ABHD5 PLIN5 conf = ABHD5-PLIN5 interaction inhibition, confirmed. 2,200 tested, 67% active. biochemical ABHD5-PLIN5 interaction, luminescence. AID 651612. inhibition, % at 4 µM. shares compounds with ABHD5-PLIN5 inh; in the data active = inhibition above about 23%
# HNF4 split-luc = HNF4 split-luciferase signal hit, counter-screen; HNF4 dimerization, luminescence, biochemical; inhibition, % at 4 µM; 2,200 tested, 77% active; shares compounds with ABHD5-PLIN5 inh;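 active = mean inhibition across replicate wells exceeding the computed hit threshold, cut at about 13% in these data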;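 also: light from luciferase halves that rejoin when HNF4 fusion proteins dimerize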
# A number is an active result; . = inactive; ? = inconclusive; / = not tested or not shown.
SMILES,ABHD5-PLIN5 inh,Rce1 inhib,Platelet DG rel,Granule exo inh,PfM18AAP inh,ABHD5 PLIN5 conf,HNF4 split-luc
CCN1CCN(CCNC(=O)c2ccc3c(c2)N(Cc2ccc(F)cc2)C(=O)/C(=C/c2ccccc2)S3)CC1,24,.,.,.,.,.,.
C#CC(=O)N(c1ccc(OC)cc1OC)C(C(=O)NC1CCCC1)c1cccs1 (stereo not given),28,/,.,.,.,40,38
O=C1C(=C(c2ccccc2)N2CCOCC2)Cc2ccccc21,82,/,/,.,/,97,95
CN1CCN(Cc2nc3ccccc3c(=O)n2Cc2nc(-c3cccc([N+](=O)[O-])c3)cs2)CC1,.,/,/,.,.,/,/
C(=NN=Cc1c[nH]c2ccccc12)c1c[nH]c2ccccc12,.,/,/,.,/,/,/
Cc1ccc(/C=C/C(=O)N2CCN(S(=O)(=O)c3ccc(C)c(C)c3)CC2)o1,44,.,.,.,.,43,62
CCOC(=O)c1cc2c(=O)n3ccccc3nc2n(Cc2ccco2)c1=NC(=O)c1ccccc1OCC,24,.,.,.,.,.,45
COc1cccc(/C=C/C(=O)OCC(=O)NCC2CCCO2)c1 (stereo not given),.,.,.,?,.,/,/
O=[N+]([O-])CC(c1ccccc1)c1c[nH]c2ccccc12 (stereo not given),.,.,.,.,/,/,/
COc1cc(/C=C/c2[nH]c(=O)[nH]c(=O)c2[N+](=O)[O-])cc([N+](=O)[O-])c1O,33,.,?,.,.,44,33
CCOC(=O)c1cc2c(=O)n3cccc(C)c3nc2n(Cc2ccco2)c1=NC(=O)c1cccnc1,24,/,/,.,.,46,58
C#Cc1cccc(NC(=O)CSc2nnc(-c3ccc(C(F)(F)F)cn3)o2)c1,.,.,.,.,.,/,/
O=C(O)Cc1sc(N/N=C\c2ccncc2)nc1-c1ccccc1,24,.,.,.,.,.,45
O=C(CCn1cnc2ccccc2c1=O)Nc1nc2c(s1)CCCC2,.,.,/,.,.,/,/
COc1cc(/C=C/[N+](=O)[O-])ccc1OC(=O)c1cc2ccccc2oc1=O,28,/,.,.,.,78,97
Cc1cccc(-n2cnc3c(c2=O)c2nc4ccccc4nc2n3Cc2ccco2)c1,30,.,.,.,/,47,70
O=C(c1ccccc1NS(=O)(=O)c1ccc(Br)s1)N1CCCC1,.,.,.,.,.,/,/
Cc1ccc(S(=O)(=O)/N=C(/c2ccc(F)cc2)N2CCCC2)cc1,.,/,.,.,.,/,/
Cc1ccc(-c2nc3ccsc3c(=O)o2)cc1,.,/,.,.,.,/,/
O=C(c1ccc(-c2ccc([N+](=O)[O-])cc2)o1)N1CCCCCCC1,39,/,/,.,/,42,33
COc1ccc(/C=N/NC(=O)c2ccncc2)cc1OC,.,.,.,.,.,/,/
O=C(COC(=O)C1CC1)NCCNC(=O)COC(=O)C1CC1,86,.,.,.,/,.,.
CC1(C)CC(=O)C(CS(=O)(=O)c2ccccc2)=C(O)C1,44,.,.,.,.,50,92
COCC(C)n1c(SCC(=O)Nc2nccs2)nc2ccccc2c1=O (stereo not given),.,/,/,.,/,/,/
Cc1c([N+](=O)[O-])cc(C(=O)N2CCOCC2)cc1[N+](=O)[O-],.,.,.,.,.,/,/
CSCc1ccc(C(=O)NC(C)c2cnn(-c3ccccn3)c2C)o1 (stereo not given),.,.,.,.,.,/,/
C#CC(=O)N(c1cc(OC)ccc1OC)C(C(=O)NC1CCCC1)c1cccs1 (stereo not given),32,.,.,.,.,45,45
CCCCC(=O)Nc1nnc(SCC(=O)N2CCN(c3ccccc3OC)CC2)s1,.,.,.,.,.,/,/
Oc1ccc2ccccc2c1/C=N/Nc1ccccc1,.,.,.,.,.,/,/
Cc1cccn2c(=O)c3cc(C#N)c(=NC(=O)c4ccco4)n(Cc4ccco4)c3nc12,39,.,.,.,.,23,54
